GALK inh – galactokinase (human) inhibition; Purified GALK, Kinase-Glo residual ATP luminescence; Potency, µM (series often up to 57.5 µM), most hits filed as inhibitors; actives 0.007% (n = 270,000)
Target sequence (P51570 whole entry, looked up): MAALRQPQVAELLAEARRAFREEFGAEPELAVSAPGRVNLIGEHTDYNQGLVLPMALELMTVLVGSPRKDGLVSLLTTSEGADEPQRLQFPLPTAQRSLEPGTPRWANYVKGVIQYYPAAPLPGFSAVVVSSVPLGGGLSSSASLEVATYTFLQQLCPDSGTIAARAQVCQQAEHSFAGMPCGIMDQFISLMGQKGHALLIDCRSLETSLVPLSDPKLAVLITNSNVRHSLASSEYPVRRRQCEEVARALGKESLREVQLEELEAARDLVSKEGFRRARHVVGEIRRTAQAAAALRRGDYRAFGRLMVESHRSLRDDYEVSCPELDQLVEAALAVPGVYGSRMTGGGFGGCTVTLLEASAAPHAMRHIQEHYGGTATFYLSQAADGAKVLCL
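Kinase-Glo Plus luminescence measured ATP left after a 1 h room-temperature reaction. The reaction used 5 nM GALK, 100 uM galactose and 35 uM ATP at pH 8.0 (20 mM HEPES, 5 mM MgCl2, 60 mM NaCl, 1 mM DTT, 0.01% BSA).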
HTT cytoprotect – protects HTT-Q103 PC12 cells, measured by ATP. Potency, µM (series often up to 56.4 µM), usual class: activators. PC12 HTT-Q103 induced, cytoprotection, ATP luminescence, 40 h. actives 0.14% (n = 230,000); note: nearly all actives have a fitted effect of over 45% in size
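Quantitative HTS on tebufenozide-induced (100 nM) PC12 cells expressing HTTQ103 exon 1–GFP; compounds tested as a concentration series; survival measured via cellular ATP.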
PI4K2A block – blocks human PI4K2A kinase activity; activity change, negative = inhibition, % at 76.9 µM; actives 0.13% (n = 420,000); Q9BTU6; AID 1346378; purified PI4K2A, ADP-Glo luminescence, 1 h; stronger effect = lower value; in the data active = activity change below about -50%; inconclusive = mostly about -30% to -49%
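ADP-Glo luminescence measured ADP generated by PI4K2A enzyme (4 ug/mL before mixing) with 1.2 mM PI substrate (pre-mix) and 300 microM ATP (pre-mix). Tris pH7.5 buffer with MgCl2, Triton X-100; 1 h reaction at ambient temperature.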
HttQ103 aggreg – inhibitors of mutant huntingtin aggregate formation in PC12 cells; PC12 HttQ103-GFP aggregates, Acumen cytometry, 40 h; Potency, µM (highest dose often 46.1 µM), hits mostly inhibitors; actives 1.1% (n = 220,000); AID 1688; note: nearly all actives have a fitted effect of over 60% in size
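Quantitative HTS on tebufenozide-induced (100 nM) PC12 cells stably expressing polyQ103 Huntingtin exon 1–GFP. Reduction of bright GFP aggregates, detected by laser scanning cytometry after lysis, identified actives across the titration.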
Hits are given with their value; n = inactive; u = inconclusive; x = not tested or not shown; [ ] = remark or other dose. This excerpt belongs to a sample that is enriched for hits. Unless noted, calls come from the whole dose curve; as a rule, active = well fitted curve in the direction sought with a large enough effect; inconclusive = small, poorly fitted or top-dose-only effect, or another doubt; inactive = no such curve, though single readings can be large; an effect the other way counts as inactive or inconclusive.

SMILES	GALK inh	HTT cytoprotect	PI4K2A block	HttQ103 aggreg
CC(N)(C(=O)O)c1ccc(S(=O)(=O)O)cc1 (stereo unspecified)	x	n	x	x
CCC1=C[C@@H]2CN(C1)Cc1c([nH]c3ccccc13)[C@@](C(=O)OC)(c1cc3c(cc1OC)N(C)[C@H]1[C@@](O)(C(=O)OC)[C@H](OC(C)=O)[C@]4(CC)C=CCN5CC[C@]31[C@@H]54)C2	x	x	n	x
CN(C)CCCN(C(=O)CCc1ccccc1)c1nc2c(F)cccc2s1	n	n[10 µM]	n	n
Cc1cc(=O)oc2cc(O)ccc12	x	5.6µM	n	n
COc1ccccc1N1CCN(Cc2ccc(O)c3ncccc23)CC1	n	n[10 µM]	n	1.12µM
Cc1occc1C(=O)N1CCN(c2ccc(Cl)c(Cl)c2)CC1	n	n[10 µM]	n	11.2µM
CN(C)Cc1c(O)ccc2oc(Cc3ccccc3)cc12	n	n[10 µM]	n	4.47µM
C=C(C)COc1ccc2c(C)c(CC(=O)OC)c(=O)oc2c1C	n	n[10 µM]	n	11µM
C=CCCC1(CCC)C(=O)/C(=C(\O)c2ccccc2)C(=O)C(CCC)=C1OC (stereo unspecified)	x	x	n	x
Cc1csc(N=Nc2ccc(N(C)C)cc2)[n+]1[O-]	x	x	-79	x
Cn1nc(C(C)(C)C)cc1C(=O)NCc1ccc(N2CCCC2=O)cc1	n	n[10 µM]	n	1.78µM
O=Cc1ccc2ccc3cccnc3c2n1	x	x	n	x
CC[N+]1=C(C)C(C)(C)c2cc(C)ccc21	n	n	n	2.5µM
CC(=O)c1sc(NC(=O)C=C(C)C)nc1C	n	n[10 µM]	n	n
Cc1ccc2[nH]c3nc(CCCn4ccnc4-c4ccccc4)nnc3c2c1	x	1µM	x	x
C/C(=N\NC(N)=S)C1(C)CCCCC1	x	x	n	n
O=c1[nH][nH]c(=S)c(=O)[nH]1	x	n[10 µM]	x	x
COc1ccc(-c2ccc(SC)nn2)cc1	n	n	-72	n
O=C(Nc1nnc(-c2ccc(F)cc2)o1)c1cccc([N+](=O)[O-])c1	n	n	n	5.6µM
Cc1ccccc1N1CCN(S(=O)(=O)c2ccc3c(c2)oc(=O)n3C)CC1	x	x	n	x
Cc1cc(OCc2cccc(Cl)c2)c(C)cc1CN1CCOCC1	n	1.1µM	n	u
CC(C)(C)n1nnnc1C(c1cccs1)N(Cc1ccc(Cl)cc1)CC1CCCO1 (stereo unspecified)	n	n	n	14µM
Cc1c(C(=O)O)[nH]c2ccc([N+](=O)[O-])cc12	n	x	n	n
N=c1ccn(Cc2cccc(Cl)c2)cc1	n	n[0.074 µM]	n	u
CC1(C)CC(=O)C2=C(C1)N(Cc1ccco1)C(=O)C2(NC(=O)C1CCCCC1)C(F)(F)F (stereo unspecified)	n	n	n	5.6µM
SMILES	GALK inh	HTT cytoprotect	PI4K2A block	HttQ103 aggreg
Cc1ccc(Nc2nc(N)nc(CC#N)n2)cc1	n	n	n	6.3µM
Cc1nn(-c2ccccc2)c2sc(C(=O)NC3CCCCCCC3)cc12	x	x	n	x
CCc1cccc(Nc2cc(C)nc3nc(C)nn23)c1	n	n[10 µM]	n	35.5µM
CCc1ccc(-n2c(SCc3ccccc3F)nc3[nH]ncc3c2=O)cc1	x	x	n	x
CC(C)OCCCNc1ncnc2c1[nH]c1ccccc12	n	n[1.9 µM]	n	7.1µM
CN(C)Cc1c(O)ccc2ccccc12	n	n[10 µM]	n	n[9.22 µM]
CCc1cc(C(=O)c2ccccc2OC)c(N)s1	n	n	n	n
COc1ccc(Cn2c(SCc3cc(C)ccc3C)nc3cc(OC)c(OC)cc3c2=N)cc1	n	n[10 µM]	n	3.16µM
CCC(C)Nc1ncnc2c1cnn2Cc1ccc(Cl)cc1 (stereo unspecified)	n	n	n	25µM
Clc1ccc(CN(Cc2ccccc2)C(c2cccs2)c2nnnn2C2CCCC2)cc1 (stereo unspecified)	n	n	n	n
O=c1[nH]c(S)nc2sc3c(c12)CCCC3	n	n	n	u
CCCCS(=O)(=O)N1C2=NC(C(=O)OC)=C(C(=O)OC)[C@@H]3Nc4ccccc4[C@]23C[C@H]1C(=O)OC	x	n[10 µM]	x	x
O=C(Nc1ccc(OCC(F)(F)C(F)F)c(C(F)(F)F)c1)c1ccccc1O	n	n[10 µM]	n	5µM
CCCn1nnc(NC(=O)c2ccc(Cl)cc2Cl)n1	n	n[10 µM]	n	n
COC(=O)c1c(-c2ccccc2)c[nH]c1C	n	x	n	22.4µM
N#Cc1c(Cl)nsc1NC(=O)c1ccccc1	n	n	n	3.98µM
CC1(C)Cc2ccccc2C(NNC(=O)c2ccccn2)=N1	n	n	n	18µM
O=C(NN1CCCC1)NS(=O)(=O)c1ccc(Cl)cc1	x	x	n	x
Fc1ccc(C(c2ccc(F)cc2)N2CCNCC2)cc1	x	x	n	x
COC(=O)[C@]12C[C@H](CC(=O)NCCc3ccccc3OC)C(=O)N(CCc3ccc(OC)c(OC)c3)C1=C[C@H](COCc1ccccc1)O[C@@H]2C	x	x	n	x
Clc1cccc(Cl)c1CNC1CCCC1	n	n	n	0.112µM
Cc1ccc(C)c(N2CCN(CCCNC(=O)Cn3cccc3C(=O)c3ccccc3C)CC2)c1	n	n	n	15.8µM
C[C@@H](c1ccccc1)N1C(=O)[C@H]2[C@@H]3[C@H](O)[C@H](O)CC(=O)[C@H]3CC[C@H]2C1=O	x	n[10 µM]	x	x
Cc1ccc(-c2cc(C(=O)NN=Cc3ccc(F)cc3)[nH]n2)cc1C	x	x	n	x
O=C(COc1ccccc1)NNc1c2ccccc2nc2ccccc12	n	n[10 µM]	n	n
SMILES	GALK inh	HTT cytoprotect	PI4K2A block	HttQ103 aggreg
Cc1cc(SCC(=O)N/N=C/c2ccc(O)cc2O)c(C)cc1Br	n	n	n	7.9µM
COC(=O)C1=C(C(=O)OC)[C@@H]2N(C)c3ccccc3[C@@]23C[C@@H](C(=O)OC)N(S(=O)(=O)c2ccc(C(F)(F)F)cc2)C3=N1	x	n[10 µM]	x	x
O=c1c2cc(Cl)ccc2nc(-c2ccccc2)n1O	n	n[10 µM]	n	u
COc1cccc(/C=C2\CC3(OC(=O)c4ccc(Cl)cc4)CCCN2C3)c1 (stereo unspecified)	x	x	n	x
CCCCCCCCCCCCCCC[C@@H](O)[C@H](CO)NC(=O)CCCCCCC	x	n	x	x
CCCCn1nnc(NC(=O)c2sc3cc(Cl)ccc3c2Cl)n1	n	n	n	0.631µM
Cc1ccc(-c2nc3ccc([N+](=O)[O-])cc3[nH]2)cc1	n	n[10 µM]	n	10µM
COc1cccc(-n2nnc3c(=O)n(Cc4cccc(F)c4)cnc32)c1	n	n	n	n[9.22 µM]
COc1ccc(C(=O)O/N=C(\N)c2ccc(Br)cc2)cc1	n	x	n	x
O=c1c2cc(Br)ccc2nc(-c2ccc([N+](=O)[O-])cc2)n1O	n	n	n	11µM
Cn1c(SCCOc2ccccc2Cl)nnc1-c1ccncc1	n	n	n	0.794µM
Cc1oc(CC(C)C)cc1C(=O)NCCCC(=O)O	n	5.6µM	n	u
